Reference: the supplement of paper PMC11732987, “Enantioselective OTUD7B fragment discovery through chemoproteomics screening and high-throughput optimisation” (Communications Chemistry, 2025)

Assays:
Experiment in all cases: log2 ratio of Biotin-Ahx-Ub-VS probe labelling (fragment/DMSO); higher = less target engagement (more negative = stronger competition), active = hit call of the paper (q ≤ 0.05, log2 ratio ≤ -1)
Conditions in all cases: compound concentration: 200 uM; treatment time: 3 h
USP34 = USP34 (UniProt Q70CQ2)
USP34, sequence (Q70CQ2 whole entry, the tested form may be a part): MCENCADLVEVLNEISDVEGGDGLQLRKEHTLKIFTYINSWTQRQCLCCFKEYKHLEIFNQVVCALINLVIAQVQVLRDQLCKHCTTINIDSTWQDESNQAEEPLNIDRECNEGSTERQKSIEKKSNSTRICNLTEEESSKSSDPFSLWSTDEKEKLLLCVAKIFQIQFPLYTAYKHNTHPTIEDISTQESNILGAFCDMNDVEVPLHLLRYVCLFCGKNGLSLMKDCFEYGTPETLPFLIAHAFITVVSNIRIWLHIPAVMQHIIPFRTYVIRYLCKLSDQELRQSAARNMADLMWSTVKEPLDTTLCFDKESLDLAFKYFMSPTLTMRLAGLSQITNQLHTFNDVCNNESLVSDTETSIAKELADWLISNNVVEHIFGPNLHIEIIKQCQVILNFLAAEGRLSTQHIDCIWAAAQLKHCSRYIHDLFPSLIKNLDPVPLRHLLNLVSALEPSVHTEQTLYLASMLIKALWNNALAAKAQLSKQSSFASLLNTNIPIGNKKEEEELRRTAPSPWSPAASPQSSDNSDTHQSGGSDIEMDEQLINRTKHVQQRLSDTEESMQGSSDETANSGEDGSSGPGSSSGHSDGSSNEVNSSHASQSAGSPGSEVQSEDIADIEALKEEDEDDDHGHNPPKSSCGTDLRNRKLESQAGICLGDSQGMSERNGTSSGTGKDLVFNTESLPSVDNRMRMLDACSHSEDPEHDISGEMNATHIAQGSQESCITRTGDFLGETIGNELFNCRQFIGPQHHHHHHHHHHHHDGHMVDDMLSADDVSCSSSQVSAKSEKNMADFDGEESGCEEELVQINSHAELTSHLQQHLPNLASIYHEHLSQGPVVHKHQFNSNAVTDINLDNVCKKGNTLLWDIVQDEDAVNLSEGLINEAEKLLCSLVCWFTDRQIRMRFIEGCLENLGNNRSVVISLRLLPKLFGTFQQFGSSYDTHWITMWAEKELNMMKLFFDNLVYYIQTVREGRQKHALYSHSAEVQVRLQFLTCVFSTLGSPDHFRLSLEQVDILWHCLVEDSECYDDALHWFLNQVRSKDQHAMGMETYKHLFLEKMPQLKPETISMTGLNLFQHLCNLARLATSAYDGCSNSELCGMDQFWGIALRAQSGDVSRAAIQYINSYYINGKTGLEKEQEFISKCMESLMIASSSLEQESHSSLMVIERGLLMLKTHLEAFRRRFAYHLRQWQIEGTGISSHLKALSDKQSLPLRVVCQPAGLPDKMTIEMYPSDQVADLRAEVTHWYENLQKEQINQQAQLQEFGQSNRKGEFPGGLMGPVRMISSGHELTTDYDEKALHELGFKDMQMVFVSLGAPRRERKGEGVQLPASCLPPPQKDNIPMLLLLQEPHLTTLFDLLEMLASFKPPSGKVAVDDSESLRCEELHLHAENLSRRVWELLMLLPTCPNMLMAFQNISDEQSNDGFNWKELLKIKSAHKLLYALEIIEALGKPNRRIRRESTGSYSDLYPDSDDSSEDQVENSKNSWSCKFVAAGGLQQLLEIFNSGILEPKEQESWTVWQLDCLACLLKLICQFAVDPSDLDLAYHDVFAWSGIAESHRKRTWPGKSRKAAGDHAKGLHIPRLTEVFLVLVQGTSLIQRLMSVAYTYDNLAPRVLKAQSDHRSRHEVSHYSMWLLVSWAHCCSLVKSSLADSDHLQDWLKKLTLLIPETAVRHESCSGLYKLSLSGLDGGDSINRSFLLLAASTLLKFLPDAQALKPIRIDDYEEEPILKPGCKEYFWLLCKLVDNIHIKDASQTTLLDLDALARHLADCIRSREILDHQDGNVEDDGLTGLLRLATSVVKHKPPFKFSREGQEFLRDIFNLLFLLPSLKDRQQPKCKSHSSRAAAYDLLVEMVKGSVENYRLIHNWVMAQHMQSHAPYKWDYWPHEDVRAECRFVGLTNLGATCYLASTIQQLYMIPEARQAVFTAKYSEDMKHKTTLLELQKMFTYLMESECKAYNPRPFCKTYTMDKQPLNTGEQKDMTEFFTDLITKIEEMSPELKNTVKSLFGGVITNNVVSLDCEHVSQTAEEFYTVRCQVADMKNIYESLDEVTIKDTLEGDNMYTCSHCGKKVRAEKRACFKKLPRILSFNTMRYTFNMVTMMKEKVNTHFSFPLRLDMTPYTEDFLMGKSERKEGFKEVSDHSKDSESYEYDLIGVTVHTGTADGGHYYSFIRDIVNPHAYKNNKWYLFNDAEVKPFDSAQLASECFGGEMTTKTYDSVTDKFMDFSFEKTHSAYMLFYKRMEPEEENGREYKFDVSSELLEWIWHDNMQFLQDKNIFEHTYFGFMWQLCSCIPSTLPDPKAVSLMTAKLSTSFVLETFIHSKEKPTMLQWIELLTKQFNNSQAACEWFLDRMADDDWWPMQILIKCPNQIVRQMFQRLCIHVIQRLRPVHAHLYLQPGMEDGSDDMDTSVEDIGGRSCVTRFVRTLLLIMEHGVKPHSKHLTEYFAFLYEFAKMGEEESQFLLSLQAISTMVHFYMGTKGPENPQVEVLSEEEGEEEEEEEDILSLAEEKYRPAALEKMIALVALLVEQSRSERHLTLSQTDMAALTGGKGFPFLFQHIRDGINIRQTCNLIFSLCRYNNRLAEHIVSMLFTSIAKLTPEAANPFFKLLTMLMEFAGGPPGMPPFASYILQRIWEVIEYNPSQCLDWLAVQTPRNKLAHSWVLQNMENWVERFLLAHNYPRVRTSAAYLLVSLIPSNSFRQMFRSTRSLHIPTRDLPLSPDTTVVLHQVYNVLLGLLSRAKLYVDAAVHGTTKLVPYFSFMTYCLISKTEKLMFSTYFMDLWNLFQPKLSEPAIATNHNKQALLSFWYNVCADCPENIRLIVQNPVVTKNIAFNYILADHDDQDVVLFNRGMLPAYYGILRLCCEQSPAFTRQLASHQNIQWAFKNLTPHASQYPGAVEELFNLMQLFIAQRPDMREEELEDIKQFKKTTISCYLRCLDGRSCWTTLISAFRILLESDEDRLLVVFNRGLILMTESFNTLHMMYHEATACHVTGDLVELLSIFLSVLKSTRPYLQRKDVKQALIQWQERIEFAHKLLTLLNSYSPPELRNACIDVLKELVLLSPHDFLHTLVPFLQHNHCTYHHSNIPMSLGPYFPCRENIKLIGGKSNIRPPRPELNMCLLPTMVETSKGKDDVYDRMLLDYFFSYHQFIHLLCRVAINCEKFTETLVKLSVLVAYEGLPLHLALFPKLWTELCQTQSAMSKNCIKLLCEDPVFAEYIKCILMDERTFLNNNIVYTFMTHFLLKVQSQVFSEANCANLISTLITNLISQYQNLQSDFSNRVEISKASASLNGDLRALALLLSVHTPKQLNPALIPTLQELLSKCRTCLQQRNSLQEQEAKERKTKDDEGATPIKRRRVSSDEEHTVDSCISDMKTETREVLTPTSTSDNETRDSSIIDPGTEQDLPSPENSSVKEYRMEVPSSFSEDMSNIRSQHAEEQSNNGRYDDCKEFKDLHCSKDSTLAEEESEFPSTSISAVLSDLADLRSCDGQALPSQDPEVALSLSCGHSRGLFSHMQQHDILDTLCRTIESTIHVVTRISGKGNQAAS
Summary of the method: (§1)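 Labelled DUBs were enriched with NeutrAvidin, digested with LysC and trypsin, and run by diaPASEF LC-MS/MS. The labelling used Biotin-Ahx-Ub-VS at 0.5 µM final for 1 h on HEK293T lysate (495 µg per sample) previously treated in triplicate with fragment at 200 µM or vehicle for 3 h. Values are average log2 fragment/vehicle ratios by unpaired t-test on global-median-normalised Spectronaut quantities of proteins with ≥2 unique peptides.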

USP36 = target: T1, USP36 (UniProt Q9P275)
T1 sequence (whole entry): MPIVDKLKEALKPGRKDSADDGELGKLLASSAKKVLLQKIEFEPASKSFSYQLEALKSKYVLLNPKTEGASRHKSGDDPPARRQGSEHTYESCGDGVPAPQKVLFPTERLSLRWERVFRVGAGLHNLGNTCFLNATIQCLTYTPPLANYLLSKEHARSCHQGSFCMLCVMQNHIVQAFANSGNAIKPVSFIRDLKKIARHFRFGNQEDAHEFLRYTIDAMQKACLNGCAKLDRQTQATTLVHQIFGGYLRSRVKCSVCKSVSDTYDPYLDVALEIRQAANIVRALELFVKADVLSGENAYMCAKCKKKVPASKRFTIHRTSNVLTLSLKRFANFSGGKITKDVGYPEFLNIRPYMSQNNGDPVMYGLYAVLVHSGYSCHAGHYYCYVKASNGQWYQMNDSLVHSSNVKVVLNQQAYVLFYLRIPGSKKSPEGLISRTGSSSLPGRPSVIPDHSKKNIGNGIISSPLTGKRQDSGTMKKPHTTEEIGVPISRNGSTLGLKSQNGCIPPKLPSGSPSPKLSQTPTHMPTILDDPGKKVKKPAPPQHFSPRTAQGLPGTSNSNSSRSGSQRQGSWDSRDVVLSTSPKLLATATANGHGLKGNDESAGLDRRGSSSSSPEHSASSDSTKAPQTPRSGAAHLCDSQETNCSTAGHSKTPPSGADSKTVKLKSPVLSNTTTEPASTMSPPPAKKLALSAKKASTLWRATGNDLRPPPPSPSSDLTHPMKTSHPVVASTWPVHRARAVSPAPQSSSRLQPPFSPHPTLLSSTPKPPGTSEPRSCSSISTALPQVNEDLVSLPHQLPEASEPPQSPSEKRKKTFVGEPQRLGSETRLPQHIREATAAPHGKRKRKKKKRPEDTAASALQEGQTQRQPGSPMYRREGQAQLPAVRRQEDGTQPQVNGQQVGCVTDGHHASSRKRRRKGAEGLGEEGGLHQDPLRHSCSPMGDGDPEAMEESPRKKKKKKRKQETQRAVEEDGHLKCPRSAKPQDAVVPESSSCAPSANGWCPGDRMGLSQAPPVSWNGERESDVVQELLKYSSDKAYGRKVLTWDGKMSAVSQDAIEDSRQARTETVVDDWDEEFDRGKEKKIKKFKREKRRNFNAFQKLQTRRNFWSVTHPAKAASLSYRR
Summary of the method: as §1

USP38 = target: T2, USP38 (UniProt Q8NB14)
T2 sequence (whole entry): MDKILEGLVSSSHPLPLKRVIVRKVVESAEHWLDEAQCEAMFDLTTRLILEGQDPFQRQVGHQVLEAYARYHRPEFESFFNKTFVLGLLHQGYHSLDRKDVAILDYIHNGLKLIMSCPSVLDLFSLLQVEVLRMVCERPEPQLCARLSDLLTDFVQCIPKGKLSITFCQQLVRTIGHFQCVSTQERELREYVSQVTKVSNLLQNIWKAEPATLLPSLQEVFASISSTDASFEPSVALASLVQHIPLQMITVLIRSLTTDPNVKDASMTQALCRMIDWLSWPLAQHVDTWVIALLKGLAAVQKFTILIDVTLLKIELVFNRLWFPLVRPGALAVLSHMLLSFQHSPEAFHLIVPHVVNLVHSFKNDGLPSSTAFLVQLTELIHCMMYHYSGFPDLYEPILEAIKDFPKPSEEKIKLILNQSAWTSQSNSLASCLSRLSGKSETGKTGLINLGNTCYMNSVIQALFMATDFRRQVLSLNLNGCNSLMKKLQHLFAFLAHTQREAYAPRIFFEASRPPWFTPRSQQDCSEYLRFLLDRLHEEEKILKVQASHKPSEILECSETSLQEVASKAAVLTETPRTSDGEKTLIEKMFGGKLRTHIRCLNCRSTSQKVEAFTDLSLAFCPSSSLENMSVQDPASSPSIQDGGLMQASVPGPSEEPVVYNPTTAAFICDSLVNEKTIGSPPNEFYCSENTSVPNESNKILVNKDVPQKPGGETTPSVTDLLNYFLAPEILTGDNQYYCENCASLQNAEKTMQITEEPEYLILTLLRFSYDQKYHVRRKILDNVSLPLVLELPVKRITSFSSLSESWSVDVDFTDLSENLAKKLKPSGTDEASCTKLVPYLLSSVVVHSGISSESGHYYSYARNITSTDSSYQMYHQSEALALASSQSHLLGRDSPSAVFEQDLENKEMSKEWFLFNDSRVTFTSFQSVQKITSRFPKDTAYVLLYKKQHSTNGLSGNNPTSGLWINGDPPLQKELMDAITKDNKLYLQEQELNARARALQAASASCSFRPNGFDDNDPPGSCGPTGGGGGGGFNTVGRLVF
Summary of the method: as §1

USP39 = target: T3, USP39 (UniProt Q53GS9)
T3 sequence (whole entry): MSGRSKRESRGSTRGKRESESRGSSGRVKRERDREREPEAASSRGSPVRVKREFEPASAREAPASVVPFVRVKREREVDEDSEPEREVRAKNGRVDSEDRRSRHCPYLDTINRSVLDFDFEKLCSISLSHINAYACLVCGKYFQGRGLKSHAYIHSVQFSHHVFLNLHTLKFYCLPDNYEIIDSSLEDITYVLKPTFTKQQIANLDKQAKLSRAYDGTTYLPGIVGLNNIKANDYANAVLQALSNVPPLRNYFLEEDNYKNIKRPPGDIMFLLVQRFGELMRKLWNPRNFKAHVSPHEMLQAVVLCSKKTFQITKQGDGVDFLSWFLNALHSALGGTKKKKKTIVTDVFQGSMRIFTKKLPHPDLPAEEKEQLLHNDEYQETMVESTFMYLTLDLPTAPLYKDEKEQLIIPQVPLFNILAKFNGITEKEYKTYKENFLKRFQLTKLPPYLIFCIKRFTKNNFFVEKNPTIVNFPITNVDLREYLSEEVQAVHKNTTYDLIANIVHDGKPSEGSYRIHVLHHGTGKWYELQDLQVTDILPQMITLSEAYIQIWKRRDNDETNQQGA
Summary of the method: as §1

USP4 = target: T4, USP4 (UniProt Q13107)
T4 sequence (whole entry): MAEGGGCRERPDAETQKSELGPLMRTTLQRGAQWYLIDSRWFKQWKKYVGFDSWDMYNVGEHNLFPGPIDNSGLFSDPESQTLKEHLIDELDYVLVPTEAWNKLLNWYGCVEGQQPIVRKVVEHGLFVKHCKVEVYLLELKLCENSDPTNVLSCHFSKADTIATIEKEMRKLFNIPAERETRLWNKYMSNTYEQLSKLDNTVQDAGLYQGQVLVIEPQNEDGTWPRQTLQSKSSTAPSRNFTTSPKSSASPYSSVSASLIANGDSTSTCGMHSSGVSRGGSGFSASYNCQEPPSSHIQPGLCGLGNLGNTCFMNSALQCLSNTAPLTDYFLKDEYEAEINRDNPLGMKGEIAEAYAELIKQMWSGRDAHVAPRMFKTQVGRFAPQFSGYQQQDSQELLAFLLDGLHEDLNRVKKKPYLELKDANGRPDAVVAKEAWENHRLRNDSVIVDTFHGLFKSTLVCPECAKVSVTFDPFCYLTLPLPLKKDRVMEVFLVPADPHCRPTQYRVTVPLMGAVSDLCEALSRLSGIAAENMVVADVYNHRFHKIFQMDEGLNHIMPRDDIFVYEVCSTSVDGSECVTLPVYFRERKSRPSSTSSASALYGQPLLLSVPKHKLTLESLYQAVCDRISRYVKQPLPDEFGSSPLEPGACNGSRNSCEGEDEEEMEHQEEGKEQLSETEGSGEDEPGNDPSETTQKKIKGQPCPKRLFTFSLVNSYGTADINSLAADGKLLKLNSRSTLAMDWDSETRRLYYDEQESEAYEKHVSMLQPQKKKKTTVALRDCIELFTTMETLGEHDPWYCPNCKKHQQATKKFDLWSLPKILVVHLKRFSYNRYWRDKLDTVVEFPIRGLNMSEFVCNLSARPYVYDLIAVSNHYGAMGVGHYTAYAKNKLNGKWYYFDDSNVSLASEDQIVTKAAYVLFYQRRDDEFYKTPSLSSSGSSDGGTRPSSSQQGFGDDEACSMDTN
Summary of the method: as §1

Measured: log2 ratio of Biotin-Ahx-Ub-VS probe labelling

O=C(CCl)NC1(c2ccc3c(c2)OCCO3)CCCC1
inactive: USP34 -0.146 | USP36 -0.197 | USP38 -0.013 | USP39 0.277 | USP4 -0.0625
